Source: PubChem BioAssay
Rows were chosen to be rich in hits. Some 4% of all compounds tested hit in one or more screens of this group.
ROMK primary: human ROMK K+ channel modulation, primary screen; P48048; Tet-inducible ROMK, thallium flux fluorescence; actives lie on both sides; B-score at 10 µM; hit rate 2% among 130,000;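 active = signal ratio slope over the read window, or its plate-corrected B-score, at least 3 SD from the plate mean, either direction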;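 note: B-score of the F/F0 ratio slope over 7 to 12 s after thallium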
Target sequence (P48048 whole entry, looked up): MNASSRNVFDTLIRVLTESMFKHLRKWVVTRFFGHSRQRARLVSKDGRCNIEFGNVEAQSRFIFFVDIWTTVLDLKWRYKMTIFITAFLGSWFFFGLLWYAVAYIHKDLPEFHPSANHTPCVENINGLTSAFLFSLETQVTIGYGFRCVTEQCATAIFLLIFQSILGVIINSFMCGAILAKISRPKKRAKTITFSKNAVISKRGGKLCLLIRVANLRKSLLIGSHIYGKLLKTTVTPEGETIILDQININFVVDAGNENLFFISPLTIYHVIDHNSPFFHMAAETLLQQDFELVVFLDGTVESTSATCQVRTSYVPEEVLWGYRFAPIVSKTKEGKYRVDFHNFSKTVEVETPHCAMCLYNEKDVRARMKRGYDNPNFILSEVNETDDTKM
HSV augment: increases HSV replication in cells; HSV replication augmentation in cells, fold increase; maximum fold increase; hit rate 0.005% among 220,000; in the data active = maximum fold increase above about 1.5; inconclusive = no clear call, values can overlap the other calls; tested in PC3 cells
Arbovirus inh: blocks arbovirus infection | arbovirus infection cell-based antiviral screen | inhibition, % at 10 µM | hit rate 0.37% among 200,000; in the data active = inhibition above about 30%
Cl transport mod: modulators of human KCC2 chloride dependent transport | B-score of Tl+ flux slope (higher = more flux/activation; lower = inhibition) at 10 µM | Q9H2X9 | KCC2 cells, thallium flux FluoZin-2 fluorescence | hit rate 2.2% among 190,000;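 active = thallium flux slope and its plate-corrected score both differing from the plate sample mean at a set confidence after two filtering rounds, in either direction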;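 note: slope of fluorescence scaled to starting intensity during 10 to 20 s after thallium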
Measles CPE: protection of cells from measles virus; Measles virus-infected cells, CPE protection, absorbance; protection (pct of control), % at 4 µM; hit rate 1.5% among 140,000; in the data active = protection mostly above about 24%, no sharp cut-off; inactive = mostly below about 26%
KCC2 secondary: KCC2 (human) modulation, secondary assay. HEK293-KCC2, thallium flux, FluoZin2 fluorescence; active compounds read high. normalised thallium flux (F/F0 slope) at 10 µM. hit rate 15% among 3,700. shares compounds with Cl transport mod;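 active = thallium flux slope above the same plate's solvent-only control mean plus 3 SD; inconclusive = the two replicate wells disagree; inactive = no significant difference from solvent-only control wells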
KCC2 bumet counter: thallium flux persisting under bumetanide in KCC2 cells, counter-screen secondary assay. shares compounds with Cl transport mod. HEK293-KCC2 + bumetanide/ouabain, thallium flux FluoZin2; active compounds read high. normalized thallium flux at 10 µM. hit rate 49% among 3,700;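 active = thallium entry rate above the same plate's blocked-transporter control wells by more than 3 SD; inconclusive = the two repeat wells disagree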;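 note: raw slope of fluorescence over initial fluorescence between 10 and 20 s after thallium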
KCC2 sec2: confirmation of human KCC2 transport modulators | shares compounds with Cl transport mod | AID 1715 | HEK293-KCC2, thallium flux FluoZin2 fluorescence; actives lie on both sides; F/F0 rise rate, 10–20 s post-thallium | normalized thallium flux at 10 µM | hit rate 23% among 3,700;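 active = thallium flux slope more than 3 SD above or below the plate's solvent-only control mean, mostly below; inconclusive = the two repeat wells disagreed; inactive = no significant shift from solvent-only controls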;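 note: raw slope with 0.1% DMSO as baseline and bumetanide as block control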
HEK293 Tl flux: counter-screen for KCC2 modulators: effect in parental HEK293 cells. shares compounds with Cl transport mod. thallium flux FluoZin2, ouabain; baseline-ratio fluorescence slope, 10–20 s after thallium. thallium flux rate (normalised fluorescence) at 10 µM. hit rate 46% among 3,700. AID 1716;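 active = thallium flux rate significantly above the same plate's solvent-only control wells, beyond their mean plus 3 SD; inconclusive = the two replicate wells gave conflicting results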
KCC2 ouabain: confirmation of human KCC2 modulators with ouabain. shares compounds with Cl transport mod. AID 1717. raw Tl+ flux slope (below DMSO = inhibition, above = activation) at 10 µM. hit rate 48% among 3,700. HEK293-KCC2, thallium flux FluoZin2 fluorescence; bidirectional: low = inhibitor, high = activator;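 active = thallium flux slope beyond 3 SD from same-plate DMSO control mean in most replicates, usually higher, sometimes lower; inconclusive = repeat tests gave conflicting results; inactive = no significant difference from controls in most replicates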;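 note: slope of initial-normalized fluorescence between seconds 10 and 20 after thallium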
HEK293 Tl flux2: acts in parental HEK cells, second KCC2 counter-screen | shares compounds with Cl transport mod | hit rate 33% among 3,700 | HEK293 parental, thallium flux FluoZin-2 fluorescence slope | AID 1718 | thallium flux slope at 10 µM;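 active = thallium flux slope above the same plate's solvent-control mean plus 3 SD in both duplicate wells; inconclusive = duplicate wells that disagreed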;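 note: run without ouabain in cells lacking the KCC2 cotransporter; slope of fluorescence scaled to its starting value between 10 and 20 s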
* hit, by the source's call; i = inactive; ? = inconclusive; · = no result given.

SMILES | ROMK primary | HSV augment | Arbovirus inh | Cl transport mod | Measles CPE | KCC2 secondary | KCC2 bumet counter | KCC2 sec2 | HEK293 Tl flux | KCC2 ouabain | HEK293 Tl flux2
CCOc1ccc(/C=N/n2cc(-c3ccccc3)[nH]c2=S)cc1 | -0.0819 | i | -6.7 | 27.7* | · | ? | 0.0569* | 0.0326 | 0.0265* | 0.0533* | 0.0123*
Cc1ccc(/C=C2\SC(=S)N(/N=C/c3cc([N+](=O)[O-])ccc3O)C2=O)o1 | 1.54 | i | -2.8 | 3.78* | · | 0.0101 | 0.0128* | 0.0309 | 0.00958* | 0.028* | 0.0103
CC1Cc2ccccc2N1Cc1nc2scc(-c3cccs3)c2c(=O)[nH]1 (stereo unspecified) | · | i | 12.8 | 3.89* | 19.9 | 0.00792 | 0.0094* | 0.0285 | 0.00715 | 0.0208 | 0.00927
COc1ccc(NC(=O)COc2ccc(/C=N/n3c(C)nnc3C)cc2OC)cc1 | · | i | 2.7 | -1.38 | 25.6 | · | · | · | · | · | ·
CC1CCN(C(=O)c2ccc(SCc3ccccc3F)c([N+](=O)[O-])c2)CC1 | -0.114 | i | 6.6 | -3.38* | 30.1 | 0.00679 | 0.0052 | 0.0249* | 0.00804 | ? | 0.0097
Cc1nc2ccc3nc(NC(=O)C4COc5ccccc5O4)sc3c2s1 (stereo unspecified) | · | · | 1.4 | 5.72* | 5.9 | 0.00661 | 0.0129* | 0.0309 | 0.0114* | ? | 0.014*
COc1ccc(CCNC(=O)C2CCN(S(=O)(=O)c3cc(OC)ccc3OC)CC2)cc1 | -0.241 | i | 8.6 | · | 3.1 | · | · | · | · | · | ·
CC(C)OC(=O)c1nn2c(C(F)(F)F)cc(-c3ccc(Br)o3)nc2c1Br | -0.548 | i | -3.9 | · | 12.8 | 0.00954 | 0.00659 | 0.0316 | 0.00708 | 0.0202 | 0.0109
O=C(Cn1c(=O)oc2cccnc21)Nc1ccccc1Oc1ccc(Cl)cc1Cl | 0.0115 | i | · | -1.91 | · | · | · | · | · | · | ·
CC1(c2nnc(Cc3ccccc3)o2)CC(c2ccc([N+](=O)[O-])cc2)=NO1 (stereo unspecified) | · | i | · | -1.73 | · | · | · | · | · | · | ·
NC(=O)COc1ccccc1/C=C1/SC(=O)N(CC(=O)N2CCc3ccccc3C2)C1=O | -1.99 | · | 5.2 | -3.36* | 6.7 | 0.0058 | 0.00485 | 0.0234* | 0.00696 | 0.0161* | 0.00906
COC(=O)CNC(=S)NC(=O)c1ccc(C(C)(C)C)cc1 | -0.998 | i | 5.4 | 6.32* | · | 0.00542 | 0.0146* | 0.0323 | 0.0108* | ? | ?
CSc1nnc(-c2cnccn2)n1CCCN1CCCC1=O | 0.701 | i | 5.5 | 8.24* | 3.5 | 0.00728 | 0.00435 | 0.0319 | 0.00743 | 0.0198 | 0.01
CCN(CC)C(=S)Nc1ccc(Cl)c(Cl)c1 | -0.62 | i | 12.3 | 0.592 | 9.1 | · | · | · | · | · | ·
CCOCCCNC(=O)/C(C#N)=C/c1cc(Br)c(O)c(Br)c1 | · | i | · | -4.01* | · | 0.00726 | 0.00398 | 0.0294 | 0.00694 | 0.017 | 0.00962
N#CC1CC(c2ccccc2)Nc2cc(Cl)ccc2N1 (stereo unspecified) | -0.397 | i | · | -0.383 | · | · | · | · | · | · | ·
CC(=O)c1c(C)[nH]c(C(=O)OCc2ccccc2)c1C | 2.06 | i | 1.4 | -0.429 | 10.5 | · | · | · | · | · | ·
O=C(/C=C/c1ccccc1)NC(=S)N1CCSCC1 | -0.485 | i | -0.6 | 9.69* | · | 0.0223* | 0.0257* | ? | 0.0181* | 0.0251* | 0.0204*
COc1ccc(-n2cc(-c3ccccc3)c3c(NN4CCOCC4)ncnc32)cc1 | -2.29 | i | -3.3 | -0.203 | · | · | · | · | · | · | ·
CC(=O)N(C)c1ccc(NC(=O)COc2ccc(Br)cc2C)cc1 | 1.84 | i | 8.9 | 0.284 | 17.7 | · | · | · | · | · | ·
CC(C)C1N(C(N)=S)N=CC1(C)C (stereo unspecified) | · | i | · | 0.0876 | · | · | · | · | · | · | ·
COC(=O)c1cc(OC)c(OC)cc1NC(=O)c1cc(OC)cc(OC)c1 | -0.0472 | i | 3.5 | 5.35* | · | 0.00924 | 0.00519 | 0.0309 | 0.0068 | 0.0209 | 0.00941
CC(C)N1C(=S)N(Cc2ccco2)C(=O)C1CC(=O)Nc1ccccc1 (stereo unspecified) | 0.00183 | i | 8.7 | -0.0662 | · | · | · | · | · | · | ·
S=c1[nH]nc(-c2cc(-c3ccccc3)n[nH]2)n1/N=C/c1ccc(Cl)c(Cl)c1 | -1.63 | i | · | 0.304 | · | · | · | · | · | · | ·
CCN(CC)C(=O)Oc1ccc(Cl)c2cccnc12 | -0.422 | i | -1.2 | 0.000462 | · | · | · | · | · | · | ·
SMILES | ROMK primary | HSV augment | Arbovirus inh | Cl transport mod | Measles CPE | KCC2 secondary | KCC2 bumet counter | KCC2 sec2 | HEK293 Tl flux | KCC2 ouabain | HEK293 Tl flux2
CCO[C@H]1OC(C(=O)O)=C[C@@H](c2coc3ccccc3c2=O)[C@@H]1CCCO | · | i | · | · | · | · | · | · | · | · | ·
Cc1cc(NC(=O)NC2CC(=O)N(c3ccc4c(c3)OCCO4)C2)no1 (stereo unspecified) | 0.727 | i | 7.4 | 1.26 | · | · | · | · | · | · | ·
CC(=O)NC1C(=O)N=C(SCC(=O)Nc2cccc(Cl)c2)NC1=O (stereo unspecified) | 1.18 | i | 4.0 | 0.453 | · | · | · | · | · | · | ·
COc1ccccc1NC(=O)c1oc2ccccc2c1NC(=O)c1cc(OC)c(OC)c(OC)c1 | · | · | · | 0.427 | · | · | · | · | · | · | ·
CC1CCCN(S(=O)(=O)c2ccc(C(=O)Nc3nnc(-c4ccccn4)o3)cc2)C1 (stereo unspecified) | -0.507 | i | 2.5 | -0.126 | · | · | · | · | · | · | ·
Cc1ccc(S(=O)(=O)NCC(=O)OCN2C(=O)c3ccccc3C2=O)cc1 | 0.312 | i | 5.1 | -0.788 | 7.0 | 0.00928 | 0.00603 | 0.0318 | 0.00724 | 0.0193 | 0.0107
O=C(Oc1ccc(C(=S)N2CCC(O)CC2)cc1)c1ccc(Cl)cc1 | -0.214 | i | -1.4 | -0.213 | · | · | · | · | · | · | ·
Oc1c(Br)cc(Br)cc1/C=N/NC(=S)N[C@H]1CC2C=CC1C2 (stereo partly specified) | · | i | · | 4.76* | · | 0.00792 | 0.014* | 0.0296 | 0.0102* | ? | 0.00945
CC(C)n1c(=S)[nH]c2cc(Cl)ccc21 | 1.21 | i | · | 27.7* | · | 0.0157* | 0.0897* | 0.0396 | 0.0301* | 0.0394* | 0.0147*
CC/C(Cc1ccccc1)=N/NC(=O)c1cccc(Br)c1 | -0.78 | i | -4.0 | 9.18* | 3.0 | 0.00718 | 0.0102* | 0.0312 | 0.0157* | 0.0222 | 0.0147*
O=C(CSc1nnc(C2CC2)n1Cc1ccccc1)c1cc2ccccc2o1 | -1.03 | i | -2.2 | -3.84* | 6.9 | 0.0066 | ? | 0.0239* | 0.0069 | ? | 0.00938
Cc1ccc2c(CN3CCOCC3)cc(=O)oc2c1 | · | i | · | 0.873 | · | · | · | · | · | · | ·
